# According to PubChem BioAssay (EPA / NIEHS):
# Records with an inconclusive call do not appear. Active and inactive are the calls of the source. Rule for the calls: active = hit-call score of the fitted dose curve at least 0.9, where 1 is the maximum; inconclusive = response in the unintended direction; inactive = score below 0.9.
# Assays:
# [1] = test system: frog Estrogen Receptor (ESR1), gene 398734; assay: ATG_frER1_XSP1: Attagene TRANS-FACTORIAL Multi-Species (XSP1) HepG2 Assay for frog Estrogen Receptor (ESR1) (AID 2283777)
# How it was run: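 Read-out: fluorescent reporter mRNA via RT-PCR, HpaI digestion and capillary electrophoresis, after 24 h chemical exposure of transiently transfected human HepG2 cells expressing exogenous NR-Gal4 chimeras. DMSO served as baseline for positive-direction fitting.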
# [2] = test system: zebrafish Estrogen Receptor (ESR2A), gene 317734; assay: ATG_zfER2a_XSP1: Attagene TRANS-FACTORIAL Multi-Species (XSP1) HepG2 Assay for zebrafish Estrogen Receptor (ESR2A) (AID 2283778)
# How it was run: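 HepG2 cells transiently transfected with multiplexed GAL4-UAS reporter units and chimeric NR-GAL4 receptors; 24 h compound exposure with 3 nM 6-alpha-fluorotestosterone present. Reporter mRNA quantified by RT-PCR and capillary electrophoresis, gain-of-signal fitted relative to DMSO.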
# [3] = biological target: chicken Estrogen Receptor (ESR1), ESR1 (gene 396099) (UniProt P06212); assay: ATG_chERa_XSP1: Attagene TRANS-FACTORIAL Multi-Species (XSP1) HepG2 Assay for chicken Estrogen Receptor (ESR1) (AID 2283779)
# Sequence of chicken Estrogen Receptor (ESR1), ESR1 (gene 396099) (P06212 whole entry, looked up, the tested form may be a part): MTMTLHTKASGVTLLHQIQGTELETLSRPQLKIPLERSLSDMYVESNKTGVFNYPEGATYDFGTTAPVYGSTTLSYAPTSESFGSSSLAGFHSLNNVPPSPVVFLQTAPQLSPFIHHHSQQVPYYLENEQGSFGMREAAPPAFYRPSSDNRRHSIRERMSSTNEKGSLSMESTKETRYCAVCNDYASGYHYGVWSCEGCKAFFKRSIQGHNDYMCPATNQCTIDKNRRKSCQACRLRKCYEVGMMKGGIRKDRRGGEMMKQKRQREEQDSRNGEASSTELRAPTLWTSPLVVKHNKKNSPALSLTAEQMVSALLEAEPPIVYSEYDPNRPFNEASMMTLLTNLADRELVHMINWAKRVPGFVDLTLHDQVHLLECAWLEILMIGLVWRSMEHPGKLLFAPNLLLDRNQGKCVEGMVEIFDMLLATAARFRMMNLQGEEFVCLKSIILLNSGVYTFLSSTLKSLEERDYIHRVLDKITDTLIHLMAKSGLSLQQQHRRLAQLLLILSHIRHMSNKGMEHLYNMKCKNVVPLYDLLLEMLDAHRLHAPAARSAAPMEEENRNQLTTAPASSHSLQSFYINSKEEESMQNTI
# How it was run: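 HepG2 cells transiently transfected with multiplexed GAL4-UAS reporter units expressing chimeric NR-Gal4 proteins; 3 nM 6-alpha-fluorotestosterone present. Reporter mRNA measured 24 h after dosing by RT-PCR, FAM labelling, HpaI digest and capillary electrophoresis; gain of signal versus DMSO.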
# [4] = biological target: Estrogen receptor (Homo sapiens) (UniProt P03372); assay: ATG_hERa_XSP1: Attagene TRANS-FACTORIAL Multi-Species (XSP1) HepG2 Assay for human Estrogen Receptor (ESR1) (AID 2283780)
# Sequence of Estrogen receptor (Homo sapiens) (P03372 whole entry, looked up, the tested form may be a part): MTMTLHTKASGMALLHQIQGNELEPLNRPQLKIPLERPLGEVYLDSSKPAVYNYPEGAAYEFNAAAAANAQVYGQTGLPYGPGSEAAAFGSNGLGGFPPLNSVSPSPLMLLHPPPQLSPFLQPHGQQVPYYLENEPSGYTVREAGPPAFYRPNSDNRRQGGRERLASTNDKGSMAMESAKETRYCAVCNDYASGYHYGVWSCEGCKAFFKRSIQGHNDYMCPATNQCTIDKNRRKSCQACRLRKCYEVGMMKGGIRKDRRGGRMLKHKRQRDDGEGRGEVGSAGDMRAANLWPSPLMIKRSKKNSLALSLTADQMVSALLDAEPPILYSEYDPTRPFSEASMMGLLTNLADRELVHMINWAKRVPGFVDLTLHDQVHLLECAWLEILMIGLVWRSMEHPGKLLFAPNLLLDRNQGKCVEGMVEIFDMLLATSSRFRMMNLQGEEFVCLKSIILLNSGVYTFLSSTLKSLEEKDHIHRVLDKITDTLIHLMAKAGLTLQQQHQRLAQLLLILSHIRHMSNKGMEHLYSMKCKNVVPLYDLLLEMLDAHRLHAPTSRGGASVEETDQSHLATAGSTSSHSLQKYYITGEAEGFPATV
# How it was run: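 HepG2 cells transiently transfected with GAL4-UAS reporter units and chimeric NR-Gal4 constructs; 24 h after dosing, reporter mRNA quantified by RT-PCR and capillary electrophoresis. Medium contained 3 nM 6-alpha-fluorotestosterone; activity fitted as gain-of-signal versus DMSO.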
# [5] = test system: turtle Estrogen Receptor (ESR1), gene 101933533; assay: ATG_trERa_XSP1: Attagene TRANS-FACTORIAL Multi-Species (XSP1) HepG2 Assay for turtle Estrogen Receptor (ESR1) (AID 2283781)
# How it was run: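 HepG2 cells transiently transfected with GAL4-UAS reporter units and chimeric NR-Gal4 constructs, dosed for 24 h with 3 nM 6-alpha-fluorotestosterone present. Reporter mRNA was quantified by RT-PCR, fluorescent labelling and capillary electrophoresis, with gain of signal fitted relative to DMSO.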
# [6] = test system: turtle Androgen Receptor (AR), gene 101947425; assay: ATG_trAR_XSP1: Attagene TRANS-FACTORIAL Multi-Species (XSP1) HepG2 Assay for turtle Androgen Receptor (AR) (AID 2283786)
# How it was run: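 HepG2 cells transiently transfected with a turtle AR–GAL4 chimera and GAL4-UAS reporter, co-treated with 3 nM 6-alpha-fluorotestosterone for partial stimulation. Reporter mRNA is quantified at 24 h by RT-PCR and capillary electrophoresis, gain-of-signal versus DMSO.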
# [7] = STM_H9_NormalizedViability: Cytotoxicity Assessment at 120 hours in the Stemina devTOX quickPredict H9 human embryonic stem cell (hESC)-based Assay (AID 2283784)
# How it was run: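 Pluripotent H9 cells dosed, fresh medium plus compound q24h → cell layer read by CellTiter-Fluor → RFU blank-corrected, normalized to DMSO 0.1% mean. Loss-of-signal fit, DMSO as baseline.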
structure (smiles),measurement,setting,value
O=C(c1ccc(O)cc1)c1ccc(O)cc1O,AC50,[1],664 nM (active)
same,AC50,[2],426 nM (active)
same,AC50,[3],1280 nM (active)
same,AC50,[4],1270 nM (active)
same,AC50,[5],879 nM (active)
same,AC50,[6],2690 nM (active)
CN(C)c1ccc(N=Nc2ccccc2C(=O)O)cc1,AC50,[7],68100 nM (active)
Nc1ccc(N)c(Cl)c1,AC50,[7],18700 nM (active)
